Activity calls are given as the source filed them.
Tests used:
[1] = E. coli DRC41 culture turbidity changes, primary screen, E. coli filamentation inducer project, strain DRC41, OD650, 48 h (AID 1152);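 further: E. coli MC1000 strain DRC41 lacking acrAB efflux pump and sulA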; settings: E. coli DRC41 (acrAB sulA), higher = more signal, called active from +8 up or from −8 down
[2] = small-molecule binders of probe aLefty1, primary screen, biochemical, small-molecule microarray, 635/667 nm fluorescence (AID 1153); settings: higher = more signal;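 further: score merges spot fluorescence with signal-to-noise ratio from the scanned slide images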
[3] = PSAC antagonists in infected red cells, primary screen, cell-based, P. falciparum Indochina, OD700, 1 h (AID 1154); settings: P. falciparum Indochina infected RBC osmotic lysis, higher = more signal, called active from +8 up or from −8 down
[4] = PSAC antagonists in infected red cells, primary screen, cell-based, P. falciparum Indochina, OD700, 2 h (AID 1155);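 further: lysis reports solute entry through the parasite surface anion channel PSAC; channel blockers reduce lysis of infected cells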; settings: P. falciparum Indochina infected erythrocytes, osmotic lysis OD700; higher = more signal, called active from +8 up or from −8 down
[5] = osmotic lysis modulators in infected erythrocytes, primary screen, PSAC antagonist project, cell-based, P. falciparum Indochina, OD700, 3 h (AID 1156); settings: higher = more signal, called active from +8 up or from −8 down
[6] = PSAC antagonists in infected red cells, primary screen, cell-based, P. falciparum Indochina, OD700, 18 h (AID 1157); settings: P. falciparum Indochina infected erythrocytes, osmotic lysis OD700, 18 h; higher = more signal, called active from +8 up or from −8 down
[7] = modulators of S6 phosphorylation in cells, primary screen, cell-based, A549, cytoblot, luminescence, serum-stimulated (AID 1158); settings: A549 phospho-S6 cytoblot, 5 h, higher = more signal;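 further: serum-stimulated A549 lung adenocarcinoma cells; signal is phosphorylated S6 detected by cytoblot immunostaining with HRP secondary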
[8] = target: NADPH oxidase 2 (Homo sapiens) (UniProt P04839); assay: NOX2-dependent H2O2 signal modulators, primary screen, NOX inhibitor project, cell-based, HEK293-NOX2, PMA-stimulated, Amplex Red fluorescence (AID 1159); settings: 45 min, higher = more signal, called active from +8 up or from −8 down; further: test concentration not given here
NADPH oxidase 2 (Homo sapiens), sequence (P04839 whole entry, looked up): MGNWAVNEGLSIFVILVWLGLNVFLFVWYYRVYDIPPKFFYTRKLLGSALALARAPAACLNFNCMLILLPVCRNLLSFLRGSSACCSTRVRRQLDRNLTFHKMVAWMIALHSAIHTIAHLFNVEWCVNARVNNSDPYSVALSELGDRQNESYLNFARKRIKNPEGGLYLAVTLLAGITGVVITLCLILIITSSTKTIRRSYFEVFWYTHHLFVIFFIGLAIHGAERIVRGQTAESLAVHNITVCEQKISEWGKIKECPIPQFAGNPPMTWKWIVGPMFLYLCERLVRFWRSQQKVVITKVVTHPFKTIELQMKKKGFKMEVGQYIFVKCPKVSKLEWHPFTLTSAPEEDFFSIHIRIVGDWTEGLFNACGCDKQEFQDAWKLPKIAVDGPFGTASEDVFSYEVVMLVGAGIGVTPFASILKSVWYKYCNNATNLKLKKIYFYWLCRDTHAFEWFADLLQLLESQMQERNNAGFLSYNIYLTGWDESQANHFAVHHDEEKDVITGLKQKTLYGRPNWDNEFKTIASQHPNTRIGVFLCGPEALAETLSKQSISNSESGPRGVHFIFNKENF

[9] = target: NADPH oxidase 4 (Homo sapiens) (UniProt Q9NPH5); assay: NOX4-dependent H2O2 signal modulators, primary screen, NOX inhibitor project, cell-based, HEK293-NOX4, tetracycline-induced, Amplex Red fluorescence (AID 1160); settings: 45 min, higher = more signal, called active from +8 up or from −8 down
NADPH oxidase 4 (Homo sapiens), sequence (Q9NPH5 whole entry, looked up): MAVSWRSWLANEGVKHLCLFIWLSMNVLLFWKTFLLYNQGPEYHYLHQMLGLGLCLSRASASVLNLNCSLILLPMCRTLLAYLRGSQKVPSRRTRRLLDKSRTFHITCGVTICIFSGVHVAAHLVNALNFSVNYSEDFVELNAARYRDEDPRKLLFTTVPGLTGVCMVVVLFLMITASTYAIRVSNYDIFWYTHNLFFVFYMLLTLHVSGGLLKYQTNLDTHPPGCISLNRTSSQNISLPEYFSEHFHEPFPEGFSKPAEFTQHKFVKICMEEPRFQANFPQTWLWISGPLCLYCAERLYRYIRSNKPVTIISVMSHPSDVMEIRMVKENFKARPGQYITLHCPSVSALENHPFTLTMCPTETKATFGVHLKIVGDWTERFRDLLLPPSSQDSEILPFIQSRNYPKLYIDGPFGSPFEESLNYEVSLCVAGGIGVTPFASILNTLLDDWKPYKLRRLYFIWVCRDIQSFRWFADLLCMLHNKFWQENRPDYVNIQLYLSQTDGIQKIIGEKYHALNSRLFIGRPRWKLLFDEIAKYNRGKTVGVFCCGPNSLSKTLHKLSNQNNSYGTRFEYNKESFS

[10] = target: NADPH oxidase 5 (Homo sapiens) (UniProt Q96PH1); assay: NOX5-dependent H2O2 signal modulators, primary screen, NOX inhibitor project, cell-based, HEK293-NOX5, Amplex Red fluorescence (AID 1161); settings: HEK293-NOX5, ionomycin, 45 min, higher = more signal
NADPH oxidase 5 (Homo sapiens), sequence (Q96PH1 whole entry, looked up): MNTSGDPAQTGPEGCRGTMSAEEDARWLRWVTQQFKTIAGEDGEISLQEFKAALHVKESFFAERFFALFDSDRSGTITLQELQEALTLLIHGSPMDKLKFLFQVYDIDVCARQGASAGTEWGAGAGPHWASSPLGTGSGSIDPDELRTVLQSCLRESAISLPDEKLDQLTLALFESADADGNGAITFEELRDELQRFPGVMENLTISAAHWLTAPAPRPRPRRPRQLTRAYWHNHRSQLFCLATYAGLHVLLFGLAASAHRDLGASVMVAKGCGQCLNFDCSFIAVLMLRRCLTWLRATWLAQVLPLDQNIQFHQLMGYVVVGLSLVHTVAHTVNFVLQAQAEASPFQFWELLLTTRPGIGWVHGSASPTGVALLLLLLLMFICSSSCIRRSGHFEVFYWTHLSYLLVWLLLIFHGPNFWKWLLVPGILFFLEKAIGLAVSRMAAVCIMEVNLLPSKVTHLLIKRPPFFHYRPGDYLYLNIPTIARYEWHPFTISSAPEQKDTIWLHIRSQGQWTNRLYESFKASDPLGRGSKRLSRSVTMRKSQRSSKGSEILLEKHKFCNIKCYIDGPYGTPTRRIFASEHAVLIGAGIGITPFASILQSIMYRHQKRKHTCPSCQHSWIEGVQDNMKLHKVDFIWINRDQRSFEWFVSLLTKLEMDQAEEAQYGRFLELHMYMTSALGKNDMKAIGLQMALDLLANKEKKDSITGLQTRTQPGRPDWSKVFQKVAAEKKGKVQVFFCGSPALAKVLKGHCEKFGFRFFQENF

Structure (SMILES)	z-score [1]	composite z-score [2]	z-score [3]	z-score [4]	z-score [5]	z-score [6]	z-score [7]	z-score [8]	z-score [9]	z-score [10]
CCc1cc2c(nc1CC)CCN(CCC(C)=NOC[C@@H](O)[C@H]1O[C@@H]3OC(C)(C)O[C@@H]3[C@H]1O)C2	-1.12 (inactive)	-0.179	0.202 (inactive)	-0.336 (inactive)	0.0286 (inactive)	0.0977 (inactive)	-0.512	0.336 (inactive)	0.494 (inactive)	2.57
CO[C@@H]1COC(=O)CC=C[C@@H](C)COC(=O)[C@H](COCc2ccccc2)NC(=O)CC=C[C@H]1C	-0.0825 (inactive)	-0.363	0.391 (inactive)	0.331 (inactive)	0.195 (inactive)	0.403 (inactive)	-0.186	0.978 (inactive)	-1.24 (inactive)	0.941
O=C1[C@H]2[C@H]3[C@H](O)[C@H](O)CC(=NO[C@@H]4O[C@H](CO)[C@@H](O)[C@H](O)[C@H]4O)[C@H]3CC[C@H]2C(=O)N1C1CCCCC1	-0.094 (inactive)	-0.0046	3.65 (inactive)	-0.0811 (inactive)	-0.284 (inactive)	-0.136 (inactive)	0.561	-0.717 (inactive)	1.15 (inactive)	0.329
N#Cc1ccc(NN2C(C(O)c3cccc4ccccc34)C=CC3C(=O)N(c4ccccc4)C(=O)C32)cc1 (stereo not given)	-0.499 (inactive)	0.696	12.6 (active)	2.68 (inactive)	1.33 (inactive)	1.44 (inactive)	-0.067	-1.58 (inactive)	-3.65 (inactive)	-3.57
COC(=O)[C@H](C)NC(=O)CCC1CC(OC(=O)NCCc2ccc(F)cc2)CC2(CCCC(COC(=O)NCCc3ccc(Cl)cc3)O2)O1 (stereo not given in full)	0.954 (inactive)	-0.0464	1.83 (inactive)	0.316 (inactive)	-0.0413 (inactive)	0.2 (inactive)	0.0808	0.431 (inactive)	0.778 (inactive)	0.612
CO[C@H]1COC(=O)[C@@H]2CCCN2C(=O)CC=C[C@@H](C)[C@H](OC)COC(=O)CC=C[C@@H]1C	0.604 (inactive)	-0.0974	-0.0558 (inactive)	-1.3 (inactive)	-0.464 (inactive)	-1.7 (inactive)	2.35	-0.331 (inactive)	0.631 (inactive)	0.557
COCCCNC(=O)[C@@]1(Sc2ccc(C)cc2)CC(=O)N(Cc2ccccc2)[C@@H]1c1ccc(CO)cc1I	0.613 (inactive)	0.337	4.55 (inactive)	0.831 (inactive)	0.533 (inactive)	0.377 (inactive)	0.505	1.26 (inactive)	-0.666 (inactive)	1.26
CCCC[C@@H](O)C1=C(C)C[C@H]2C(=O)N(Cc3ccccc3)C(=O)[C@H]2[C@H]1CO	0.969 (inactive)	0.0736	2.44 (inactive)	-0.252 (inactive)	-0.347 (inactive)	0.206 (inactive)	0.431	-0.789 (inactive)	0.358 (inactive)	-0.0632
COC(=O)[C@@]1(Cc2ccc(OC)cc2)[C@H]2c3cc(C(=O)N4CCCC4)n(Cc4cc(F)c(F)c(F)c4)c3C[C@H]2CN1C(=O)c1ccccc1	-2.13 (inactive)	2.39	1.1 (inactive)	1.07 (inactive)	0.718 (inactive)	0.911 (inactive)	-0.215	1.01 (inactive)	-0.256 (inactive)	0.603
COC(=O)[C@@H]1CC[C@H](C)[C@@H](c2ccc(C)cc2)N1C(=O)c1ccc(C=NOC(C)CN2CCCCc3nc(C)c(C)cc32)cc1 (stereo not given in full)	0.173 (inactive)	-0.0449	1.21 (inactive)	0.369 (inactive)	1.03 (inactive)	0.367 (inactive)	-0.122	-0.202 (inactive)	-1.62 (inactive)	0.64
C[C@@H]1CC[C@H]2C(=O)O[C@H](COc3ccc(C(C)(C)C)cc3)CN2[C@H]1c1ccc(Br)cc1	-0.425 (inactive)	-0.279	0.813 (inactive)	0.538 (inactive)	-0.082 (inactive)	0.343 (inactive)	-0.53	0.0709 (inactive)	-1.99 (inactive)	0.568
CCOC(=O)CCN1C(=O)[C@H]2[C@H]3[C@H](O)[C@H](O)CC(=NOCc4ccccc4)[C@@H]3CC[C@H]2C1=O	-0.505 (inactive)	-0.094	1.61 (inactive)	0.885 (inactive)	-0.059 (inactive)	0.429 (inactive)	-0.32	-0.104 (inactive)	0.593 (inactive)	1.14
CN1C(=O)C2C=CC(C(O)C(c3ccccc3)c3ccccc3)N(NC(=O)OC(C)(C)C)C2C1=O (stereo not given)	-1.41 (inactive)	0.771	1.41 (inactive)	0.742 (inactive)	-0.343 (inactive)	0.804 (inactive)	-1.16	-0.343 (inactive)	-4.7 (inactive)	-1.76
COC(=O)CC=C[C@@H](C)[C@H](OC)c1ccccc1Br	-0.119 (inactive)	-0.245	0.727 (inactive)	0.716 (inactive)	0.216 (inactive)	0.367 (inactive)	-0.0689	-0.524 (inactive)	0.055 (inactive)	-0.297
CCOC(=O)[C@H](CC(C)C)NC(=O)CCC1CC(OC(=O)NCc2cccc3ccccc23)CC2(CCCC(COC(=O)NCCN3CCOCC3)O2)O1 (stereo not given in full)	-2.17 (inactive)	-0.275	-0.839 (inactive)	-0.655 (inactive)	-2.08 (inactive)	-0.709 (inactive)	0.0369	0.428 (inactive)	0.647 (inactive)	-0.0177
O=C1[C@H]2[C@H]3[C@H](O)[C@H](O)CC(=NO[C@@H]4O[C@H](CO)[C@@H](O)[C@H](O)[C@H]4O)[C@H]3CC[C@H]2C(=O)N1Cc1ccc2c(c1)OCO2	0.614 (inactive)	0.122	15.5 (active)	2.09 (inactive)	0.0435 (inactive)	1.04 (inactive)	-0.438	-2.58 (inactive)	0.514 (inactive)	1.55
C[C@@H]1CCC2C(=O)N(Cc3ccccc3)C[C@@H](O)CN2[C@H]1c1ccc(Br)cc1 (stereo not given in full)	-0.732 (inactive)	-0.0573	0.167 (inactive)	-0.875 (inactive)	-0.75 (inactive)	-0.567 (inactive)	0.805	0.615 (inactive)	-0.146 (inactive)	-0.836
COCCCNC(=O)[C@@]1(CCS(=O)(=O)c2ccccc2)N=C(c2ccc(OCCCO)cc2)O[C@H]1c1ccccc1	2.46 (inactive)	0.812	28.5 (active)	21 (active)	1.08 (inactive)	1.55 (inactive)	0.326	3.58 (inactive)	1.71 (inactive)	-0.339
CN(C)c1ccc(C(O)C2C=CC3C(=O)N(c4ccccc4)C(=O)C3N2Nc2ccccc2F)cc1 (stereo not given)	-1.4 (inactive)	0.284	4.37 (inactive)	1.2 (inactive)	0.252 (inactive)	0.586 (inactive)	-0.288	-2.5 (inactive)	-4.43 (inactive)	-3.99
COc1ccccc1CN1C(=O)c2ccccc2[C@@H](C(=O)NCC(F)(F)F)[C@@H]1c1ccc(CO)cc1	1.22 (inactive)	-0.242	2.54 (inactive)	0.346 (inactive)	-0.114 (inactive)	0.547 (inactive)	-0.189	0.629 (inactive)	0.732 (inactive)	-0.0947
COc1ccc(CCNC(=O)[C@@H]2c3ccccc3C(=O)N(c3ccc(C)cn3)[C@H]2c2ccc(CO)cc2)cc1	0.119 (inactive)	-0.06	2.45 (inactive)	0.478 (inactive)	0.414 (inactive)	0.401 (inactive)	-0.0568	0.0857 (inactive)	-0.882 (inactive)	-2.5
C=CC[C@@H]1C=C[C@H](ON=Cc2ccc(C(=O)N3[C@H](c4ccc(C)cc4)[C@@H](C)CC[C@H]3C(=O)OC)cc2)[C@@H](CO)O1	0.69 (inactive)	-0.0945	2.78 (inactive)	0.852 (inactive)	-0.273 (inactive)	0.637 (inactive)	-1.15	-0.428 (inactive)	0.569 (inactive)	-0.0942
C[C@H]1CC[C@@H](C(=O)O)N[C@@H]1c1ccc(C#CCN(C)C)cc1	0.883 (inactive)	-0.231	0.167 (inactive)	-0.219 (inactive)	0.274 (inactive)	-0.0947 (inactive)	0.112	0.903 (inactive)	-0.00118 (inactive)	0.0715

Reference: PubChem BioAssay
